# How the values were obtained:
# Assay in all cases: PBM binding z-score (relative to random genomic background probes); higher = stronger binding; sequences stand for … in GC…GCGATTGACAGCGTAGAATGAAGG
# [1] = test system: FXR:RXRa (NR concentration 270 nM, RXRa partner concentration 90 nM)
# Procedure, shortened: (§1)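 Binding z-scores take random background probes as their reference. They come from custom Agilent 4×180K protein-binding microarrays incubated 1 h with ligand-free nuclear receptor dimers, with antibodies against each partner (one per run) detecting binding. Scanned fluorescence was regression-normalized.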
# [2] = test system: LXRa:RXRa (NR concentration 270 nM, RXRa partner concentration 90 nM)
# Procedure, shortened: as §1
# [3] = test system: LXRa homodimer (NR concentration 270 nM)
# Procedure, shortened: as §1
# [4] = test system: LXRb:RXRa (NR concentration 270 nM, RXRa partner concentration 90 nM)
# Procedure, shortened: as §1
# [5] = test system: LXRb homodimer (NR concentration 270 nM)
# Procedure, shortened: as §1
# [6] = test system: PPARa:RXRa (NR concentration 270 nM, RXRa partner concentration 90 nM)
# Procedure, shortened: as §1
# [7] = test system: PPARg:RXRa (NR concentration 180 nM, RXRa partner concentration 90 nM)
# Procedure, shortened: as §1
# [8] = test system: PPARg:RXRa 270nM:90nM, anti-RXR (NR concentration 270 nM, RXRa partner concentration 90 nM)
# Procedure, shortened: as §1
# [9] = test system: PPARg:RXRa 30nM:10nM, anti-RXR (NR concentration 30 nM, RXRa partner concentration 10 nM)
# Procedure, shortened: as §1
# [10] = test system: PPARg:RXRa 90nM:30nM, anti-RXR (NR concentration 90 nM, RXRa partner concentration 30 nM)
# Procedure, shortened: as §1
Sequence,PBM binding z-score [1],PBM binding z-score [2],PBM binding z-score [3],PBM binding z-score [4],PBM binding z-score [5],PBM binding z-score [6],PBM binding z-score [7],PBM binding z-score [8],PBM binding z-score [9],PBM binding z-score [10]
TTACCAAGGTGAAAGGTCGCTGATGCACGCCTTG,2.82,2.6,-0.188,2.24,-0.623,5.25,8.28,8.53,7.04,9.59
CCTTACGGGTCACTCCAGGTTATAGGATCGGAGT,4.94,7.84,1.93,5.04,-0.0329,4.39,3.38,3.76,1.12,2.6
AGTACGAGGGCAATGAGTTGATAGCACGGGTGGC,0.396,0.352,-0.477,0.0796,-0.401,0.795,1.08,0.242,-0.0294,0.117
CCGACTGGGGCATAGGTTACCATACTCAGTACGA,-0.122,-0.0807,-0.232,0.581,-1.1,3.58,8.18,7.34,6.9,7.37
ATCTCTAGATAAAGATAGTTCAGTGAATGCAAAT,-0.281,0.122,0.343,0.191,0.206,-0.0361,0.872,0.0626,0.338,0.179
TATACAGGGTCAAAGGCCACAGTACGAATGTCGA,7.15,6.26,2.88,5.26,2.68,6.52,9.43,8.36,7.28,8.74
AATACAGGGTCATCGTAGGCCAGAGTACGCACAG,7.52,6.07,2.44,4.7,1.5,5.73,6.55,6.09,2.58,4.87
TCTGCTAGGTCAACGATGGTCAGCTAATCTGCTA,3.45,2.96,-0.225,1.44,-0.144,3.19,2.69,3.14,1.76,2.48
TTACTAAGGTGAAGGTCGTTGATCCCTCTGTAGA,3.06,2.12,0.0636,2.08,-0.257,3.76,5.8,6.91,5.91,7.51
ACTAGTTGGTCAGTTGAGGTCACACACAATTCGG,3.26,3.93,3.56,3.58,0.939,4.12,2.13,2.59,0.914,1.69
TCTAGCATGCCAGAGGGTCACTCAAGAGGTACGG,0.892,0.929,-0.463,1.43,-1.1,2.5,1.02,1.69,1.89,1.76
ACTTACGGGTCAACGAGGTTTTAGCACGCGTATA,6.78,4.29,0.188,3.9,0.561,5.92,5.23,4.84,1.94,3.95
GCTTGTTGATCAAGGTTAAGAAAGACTAAGCTAA,-0.091,0.792,-0.456,0.239,-0.437,1.09,-0.203,0.401,-0.0921,0.472
TCGAGTAGGTTAGGGGCATTCCGAATGGCGTCGA,0.369,0.403,-0.233,0.645,-0.872,1.25,0.541,2.27,1.24,1.64
TATCGGAGGACACGAAGGTCAGAGCTTTCCAGAG,1.17,1.65,1.08,1.14,-0.0992,1.88,0.951,1.18,0.288,0.613
CCAGACACGTGAGAAGGTAACTCAGCCTCGATTA,-0.22,-0.083,-0.348,-0.3,-0.11,-0.534,0.37,-0.804,-0.82,-0.704
CCTTACGGGTCACGAGGTTATAGAACGACGAGCG,6.7,4.58,0.451,4.12,-0.0451,6.16,7.18,6.91,3.33,5.23
AATACTGGGTCACTAGGCCAGAGTAGGTACGAAT,1.9,1.69,0.246,1.5,0.438,4.37,8.02,5.97,3.2,4.75
GTACCAATGTGAATAGGTCGTTGATGAGTAGGCG,-0.0565,-0.171,-0.443,-0.196,-0.467,0.275,0.47,-0.162,-0.118,-0.255
TCATATAGGTAATACGGGTGAAAGTCGGCATCTA,0.703,0.697,0.104,0.839,0.196,1.79,1.31,2.56,3.81,3.07
TCGAGTAGGTTATGGGCATTCAGAATGGCGTCGA,-0.455,0.186,-0.538,-0.2,-1.18,0.825,0.399,1.47,0.906,1.13
ATACCAAGGTGATCGTGACGTCGTTGATACTAAC,0.364,0.342,0.147,0.547,-0.176,0.36,0.582,0.302,-0.0759,0.172

# Reference: the supplement of paper PMC6555819
